Experimental data taken from PubChem BioAssay (EPA / NIEHS).
“And” between values parts separate entries of the source, which are not always exact repeats. Equal values may be shown once. Records with an inconclusive call do not appear. A structure can be active in one record and inactive in another. The source made the active and inactive calls. How the source made its calls: active means hit-call score of the fitted dose curve at least 0.9, where 1 is the maximum; inconclusive means response in the unintended direction; inactive means score below 0.9.

system: not listed separately; test: TOX21_p53_BLA_p5_viability: Viability Assessment in the Tox21 HCT-116 p53 Agonism Beta-lactamase Assay, Phase 5 (AID 2283600)
In short: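 After the 460/530 nm beta-lactamase measurement, the wells received an ATP-detection luciferase reagent; signal was read 30 min later at RT. Compound treatment lasted 16 h on cells pre-incubated 5 h post-seeding.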

Structure (SMILES) | outcome | AC50
C=Cc1ccc(C)cc1 | inactive | 
O=C1c2ccccc2C(=O)c2c(O)ccc(O)c21 | inactive | 
CCCCCc1ccco1 | inactive | 
CN(C)CCOc1ccc(/C(=C(/CCCl)c2ccccc2)c2ccccc2)cc1 | inactive | 59.8 µM (active)
Nc1ccc2c(O)cc(S(=O)(=O)O)cc2c1 | inactive | 
N[C@@H](Cc1cc(I)c(Oc2cc(I)c(O)c(I)c2)c(I)c1)C(=O)O | inactive | 
Nc1ccc(N)c2c1C(=O)c1ccccc1C2=O | inactive | 
CCN(CCN)c1cccc(C)c1 | inactive | 
Clc1ccc(C(c2ccccc2Cl)C(Cl)Cl)cc1 (stereo not given) |  | 72.7 µM (active) and 35.9 µM (active)
Cc1ncc([N+](=O)[O-])n1CCO | inactive | 
CC1(C)C2=CCCC(C)(C)[C@]23CC[C@H]1C3 | inactive | 
OCCCCC(O)CO (stereo not given) | inactive | 
CCCCCCCC(=O)OCC(O)CO (stereo not given) | inactive | 
IC(I)I | inactive | 
C=C1CC[C@H](O)C/C1=C/C=C1\CCC[C@]2(C)[C@@H]([C@H](C)/C=C/[C@H](C)C(C)C)CC[C@@H]12 | inactive | 79.6 µM (active)
CCOC(=O)C(C#N)=C(c1ccccc1)c1ccccc1 | inactive | 
CC(C)(C)CC(C)(C)c1ccc(OCCOCC[N+](C)(C)Cc2ccccc2)cc1 | inactive | 73.6 µM (active)
C=CCCCCCCCCCC | inactive | 
CC(C)=CCCC(C)CCOC=O (stereo not given) | inactive | 
CSc1c(Cl)c(Cl)c(Cl)c(Cl)c1Cl | inactive | 
CCC(C)c1cc([N+](=O)[O-])cc([N+](=O)[O-])c1OC(=O)OC(C)C (stereo not given) | inactive | 

target: Cellular tumor antigen p53 (Homo sapiens) (UniProt P04637); test: TOX21_p53_BLA_p4_ratio: Tox21 HCT-116 p53 Agonism Beta-lactamase Assay, Ratio, Phase 4 (AID 2283601)
Sequence (P04637 whole entry, looked up): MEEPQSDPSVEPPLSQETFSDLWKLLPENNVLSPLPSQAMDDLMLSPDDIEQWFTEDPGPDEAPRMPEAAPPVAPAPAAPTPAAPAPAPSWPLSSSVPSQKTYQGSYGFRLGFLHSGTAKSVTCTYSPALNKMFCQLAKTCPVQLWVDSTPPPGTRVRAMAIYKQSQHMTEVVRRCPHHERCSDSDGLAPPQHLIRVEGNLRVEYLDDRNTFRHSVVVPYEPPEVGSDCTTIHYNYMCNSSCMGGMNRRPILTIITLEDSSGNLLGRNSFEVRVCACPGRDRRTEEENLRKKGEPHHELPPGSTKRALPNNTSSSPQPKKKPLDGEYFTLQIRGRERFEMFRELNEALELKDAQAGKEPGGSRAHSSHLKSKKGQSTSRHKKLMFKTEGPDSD
In short: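 Signal is the blue/green (460nm/530nm) ratio of cleaved versus uncleaved CCF4-AM substrate, read after 2 h substrate loading. Cells were HCT116 carrying the p53-responsive beta-lactamase reporter, dosed 16 h at 37C, 5% CO2; CellTiter-Glo measured in parallel.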

Structure (SMILES) | outcome | AC50
C=Cc1ccc(C)cc1 | inactive | 
O=C1c2ccccc2C(=O)c2c(O)ccc(O)c21 | inactive | 
CCCCCc1ccco1 | inactive | 
CN(C)CCOc1ccc(/C(=C(/CCCl)c2ccccc2)c2ccccc2)cc1 |  | 72.9 µM (active) and 39 µM (active)
Nc1ccc2c(O)cc(S(=O)(=O)O)cc2c1 |  | 46.1 µM (active) and 16 µM (active)
N[C@@H](Cc1cc(I)c(Oc2cc(I)c(O)c(I)c2)c(I)c1)C(=O)O | inactive | 39.8 µM (active)
Nc1ccc(N)c2c1C(=O)c1ccccc1C2=O |  | 13 µM (active)
Clc1ccc(C(c2ccccc2Cl)C(Cl)Cl)cc1 (stereo not given) |  | 82.4 µM (active) and 36.6 µM (active)
Cc1ncc([N+](=O)[O-])n1CCO | inactive | 
CC1(C)C2=CCCC(C)(C)[C@]23CC[C@H]1C3 | inactive | 
OCCCCC(O)CO (stereo not given) | inactive | 
CCCCCCCC(=O)OCC(O)CO (stereo not given) | inactive | 
IC(I)I | inactive | 
C=C1CC[C@H](O)C/C1=C/C=C1\CCC[C@]2(C)[C@@H]([C@H](C)/C=C/[C@H](C)C(C)C)CC[C@@H]12 | inactive | 
CCOC(=O)C(C#N)=C(c1ccccc1)c1ccccc1 | inactive | 
CC(C)(C)CC(C)(C)c1ccc(OCCOCC[N+](C)(C)Cc2ccccc2)cc1 |  | 70.9 µM (active) and 42.1 µM (active)
C=CCCCCCCCCCC | inactive | 
CC(C)=CCCC(C)CCOC=O (stereo not given) | inactive | 
CSc1c(Cl)c(Cl)c(Cl)c(Cl)c1Cl | inactive | 
CCC(C)c1cc([N+](=O)[O-])cc([N+](=O)[O-])c1OC(=O)OC(C)C (stereo not given) | inactive | 
